# High-throughput results deposited in PubChem by National Center for Advancing Translational Sciences (NCATS).
# Sm TGR block – inhibitors of Schistosoma mansoni thioredoxin glutathione reductase. Q962Y6. purified TGR, DTNB reduction, TNB absorbance 405 nm. Potency, µM (series often up to 114 µM), inactives show at the highest dose activity change, negative = inhibition, actives largely listed as inhibitors. 360,000 compounds, 3% hits. AID 485364; also: potency is read from the fitted curve at half-maximal effect; nearly all actives have a fitted effect of over 60% in size
#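 Kinetic colorimetric format: TGR-catalysed, NADPH-driven DTNB reduction monitored via TNB absorbance. Enzyme dispensed at 20 nM; compound exposure 15 min at room temperature before reaction start.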
# HCMV antiviral – human cytomegalovirus inhibition; activity change, negative = inhibition, % at 57.5 µM; 410,000 compounds, 4.5% hits; AID 1259415; HFF cells, HCMV-luciferase reporter, 72 h; active compounds read low; in the data active = activity change below about -60%; inconclusive = no clear call, values can overlap the other calls; inactive = above about -39%
#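 Compounds were evaluated in HFFs infected with an HCMV luciferase reporter virus (MOI 1 PFU/cell). Luciferase in lysates collected 72 h post infection served as the replication measure.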
# FMDV antiviral – blocks foot and mouth disease virus | FMDV antiviral cell-based qHTS | Potency, µM (doses to about 57.9 µM), for the others: top-dose activity change, negative = inhibition, usual class: inhibitors | 410,000 compounds, 1.2% hits | AID 1159524; calls by dose curve; tested in HEK293T cells; also: read-out not given here; potency is read from the fitted curve at half-maximal effect; nearly all actives have a fitted effect of over 45% in size
# HCV inhibitor – blocks hepatitis C virus. 340,000 compounds, 3.4% hits. Huh7.5.1 HCVcc-Cre infection, luciferase reporter, 44 h. Potency, µM (doses to about 41.8 µM), for the others: top-dose activity change, negative = inhibition, most hits filed as inhibitors; also: potency is read from the fitted curve at half-maximal effect
#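 Reporter virus HCVcc-Cre (~0.5 moi) infects cells exposed to compound; seeding density 1,000 cells/well with 4 h settling beforehand. Luminescence, 15 sec read, taken 44 h post-infection following a 15 min RT substrate incubation.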
# VACV mCherry inh – inhibitors of vaccinia virus infection (mCherry reporter signal) | Vaccinia virus mCherry reporter infection, fluorescence | Potency, µM (titrated, usually from 36.5 µM), without a hit: top-dose activity change, negative = inhibition, hits mostly inhibitors | 310,000 compounds, 0.63% hits; calls by dose curve; tested in A549 cells; also: potency is read from the fitted curve at half-maximal effect; nearly all actives have a fitted effect of over 35% in size
# VACV Venus inh – inhibitors of vaccinia virus (Venus reporter). Vaccinia virus Venus reporter expression, fluorescence. Potency, µM (doses to about 36.5 µM), inactives show top-dose activity change, negative = inhibition, most hits filed as inhibitors. 330,000 compounds, 0.46% hits. AID 720580; calls by dose curve; tested in A549 cells; also: potency is read from the fitted curve at half-maximal effect; nearly all actives have a fitted effect of over 30% in size
# * marks the source's active call; other numbers are inactive results; i = inactive; ? = inconclusive; . = no result shown; + = active, no number; [ ] = another dose, or the depositor's remark. An excerpt weighted towards active compounds, which were near 9.3% of everything screened. Unless noted, calls follow the shape of the dose curve; as a rule, active = well fitted curve in the direction sought with a large enough effect; inconclusive = small, poorly fitted or top-dose-only effect, or another doubt; inactive = no such curve, though single readings can be large; an effect the other way counts as inactive or inconclusive. % is scaled to controls: 0 for no effect and ±100 for the full control effect.
SMILES,Sm TGR block,HCMV antiviral,FMDV antiviral,HCV inhibitor,VACV mCherry inh,VACV Venus inh
c1csc(CNc2ccc3c(c2)OCCO3)c1,31%,-86*,?,?,-23%,-15%
Cn1c(=O)[nH]c2c(cnn2C)c1=O,.,-98*,-11%,1%,-14%,-9%
CCN(c1ccccc1)S(=O)(=O)c1ccc(Cl)c(NC(=O)COC(=O)c2ccc(Cl)c(N)c2)c1,-3%,13,-9%,?,i,-4%
O=C(c1ccc(Br)o1)N1CCC(c2nc3ccccc3[nH]2)CC1,40µM*,-23,-17%,8%,-12%,-7%
CCn1ncc([C@@H]2C[C@H]3CN(Cc4cccc(Cl)c4)C(=O)[C@]34CCCN24)c1C,-25%,-4,-16%,-7%,-14%,2%
CCC(=O)c1ccc2c(c1)OCCO2,-3%,18,6%,11%,.,.
COc1ccc(NC(=O)C2(C)CCN2Cc2ccc(SC)cc2)cc1OC (stereo not given),.,-7,?,.,-16%,-16%
CCOC(=O)CCCCC(=O)c1[nH]c(=O)[nH]c1CSCCO,-16%,11,.,28%,-16%,-11%
Cc1cccc(NC(=O)CN(C)C(C)C(=O)Nc2ccc(S(=O)(=O)N3CCCC3)cc2)c1C (stereo not given),-10%,1,-18%,?,?,-22%
Cc1ccc(C(=O)CC(C(=O)O)n2cncn2)cc1 (stereo not given),-20%,-2,-3%,-6%,i,-16%
O=C(NCCc1ccccc1)c1ccc(CS(=O)(=O)Cc2ccccc2Cl)o1,50µM*,-16,?,.,-17%,-17%
CCCCn1c(SC(C)C(=O)NCC2CCCO2)nc2cc(C(=O)OC)ccc2c1=O (stereo not given),0%,-23,-20%,?,i,-19%
O=C(NCc1ccco1)/C(=C/C=C\c1ccccc1)NC(=O)c1ccc(Br)o1,0%,-69*,35%,-13%,-17%,-9%
Cc1cccc(N2CCN(C(=O)c3ccc4nc(-c5ccco5)c(-c5ccco5)nc4c3)CC2C)c1 (stereo not given),?,-36,25µM*,10µM*,.,.
CCc1ccc(S(=O)(=O)c2nnn3c2nc(NCCc2ccccc2)c2sccc23)cc1,9%,-81*,9%,.,-29%,-26%
O=C(CSc1nc(-c2cccc(F)c2)[nH]c1-c1ccccc1)Nc1ccc2c(c1)OCCO2,4%,-106*,?,.,?,?
CCOC(=O)c1ccc2nc(C)c3c(c2c1)OC(C)C3 (stereo not given),5%,-36,-22%,10µM*,.,-20%
CCC(=O)O[C@@H]1CC(=O)O[C@H](C)CC=CC=C[C@@H](O)[C@H](C)C[C@H](CC=O)[C@H](O[C@H]2O[C@H](C)[C@@H](O[C@H]3C[C@@](C)(O)[C@@H](OC(=O)CC)[C@H](C)O3)[C@H](N(C)C)[C@H]2O)[C@H]1OC,25µM*,.,.,.,.,.
Cc1ccc(/C=C/C(=O)c2ccccc2O)cc1,-13%,9,-18%,14%,-2%,-15%
Cc1ccc(S(=O)(=O)N(C)Cc2ccc(C(=O)N/N=C/c3ccc(OC(F)F)cc3OC(F)F)cc2)cc1,-8%,?,6.3µM*,?,-13%,-23%
Cc1nn(C)c(Cl)c1C(=O)NCC(=O)Nc1ccc(C(C)C)cc1,1%,3,-24%,-7%,-13%,-15%
O=S(=O)(c1ccc(Cl)c(NC(=S)N/N=C/c2c(F)cccc2F)c1)N1CCOCC1,-2%,-28,?,5%,-11%,-12%
O=C(NC(=C(Cl)Cl)P(=O)(c1ccccc1)c1ccccc1)c1ccccc1,-4%,-14,-22%,30%,-14%,-12%
Nc1nsc2ccccc12,-1%,-72*,.,11µM*,?,?
CN(C)CCCN(C(=O)c1ccc(S(=O)(=O)N2CCc3ccccc3C2)cc1)c1nc2c(F)cccc2s1,-18%,14,-16%,?,i,-10%
SMILES,Sm TGR block,HCMV antiviral,FMDV antiviral,HCV inhibitor,VACV mCherry inh,VACV Venus inh
O=[N+]([O-])c1cc(S(=O)(=O)C(F)(F)F)ccc1Sc1nc2ccccc2s1,14µM*,99,?,-19%,.,-9%
COc1ccccc1N1CCN(Cc2ccccc2)CC1,2%,-36,3%,?,.,.
C[C@]12CCC3[C@@H](CC[C@@H]4C[C@H](O)CC[C@]34C)[C@@H]1CCC2=O (stereo not given in full),1%,-75*,-1%,16%,i,-18%
O=S(=O)(c1ccc(F)cc1)N1CN(Cc2ccco2)c2nc3ccccc3nc21,?,5,.,-15%,1%,12%
O=C(O)c1ccc2oc(SCC(=O)N3CCCCC3)nc2c1,2%,86,0%,2%,-21%,-9%
C=C1C(=O)O[C@@H]2C[C@@H](C)[C@@H]3C4OC4C(=O)[C@@]3(C)[C@@H](O)[C@H]12 (stereo not given in full),40µM*,-79*,?,?,?,14µM*
O=C1CC(N2CCC(c3nc4ccccc4[nH]3)CC2)C(=O)N1c1cccc(F)c1 (stereo not given),?,-10,-11%,3%,-8%,-10%
O=[N+]([O-])C(/C=C(\Cl)[N+](=O)[O-])=C1N(Cc2ccc(Cl)nc2)CCN1Cc1ccc(Cl)nc1,-34%,-25,.,?,i,0%
O=C(N/N=C/c1ccc(Cl)cc1)c1n[nH]c2c1CCCC2,16%,-91*,66%,-11%,-12%[7.34 µM],?
Cc1ccc(-c2cnn(-c3cccc(C(F)(F)F)c3)c2N)cc1,5%,-34,24%,11µM*,.,.
O=C1C(Br)=C(c2ccccc2)C(c2ccccc2)=C1c1ccccc1,.,.,3.5µM*,6.3µM*,-7%,-10%
COc1ccc(-c2[nH]ncc2CNCCn2cccn2)c(F)c1,?,-5,-21%,8%,.,.
N=C1/C(=C\c2coc3ccc(O)cc3c2=O)C(=O)N=C2SC=CN12,28µM*,-17,-25%,-27%,-7%,14%
O=C1CC(SCc2nc3ccccc3[nH]2)C(=O)N1c1cccc(F)c1 (stereo not given),?,-25,-7%,-7%,-9%,-3%
CCc1nnc(NS(=O)(=O)c2ccc(NC(=O)/C=C/C(=O)O)cc2)s1,5.6µM*,86,-7%,?,-10%,-15%
Cc1cc(C)n2nc(N)nc2n1,.,-37,-16%,38%,-16%,-7%
CC1CCCCC1NC(=O)CC1Oc2ccccc2NC1=O (stereo not given),0%,-66*,-24%,4%,7%,-1%
Cc1c(N2CCCCC2)[nH]c2ccccc12,.,-6,-13%,.,i,-11%
O=C(COC(=O)C1CCC(=O)N1)Nc1ccccc1Br (stereo not given),7%,-1,-12%,7%,-11%,-16%
